Data reported in PubChem BioAssay (NCATS).
Results filed as inconclusive are left out. A call without a number means that no potency is given here. Active and inactive are the calls of the source. Unless noted, calls come from the whole dose curve; as a rule, active = well fitted curve in the direction sought with a large enough effect; inconclusive = small, poorly fitted or top-dose-only effect, or another doubt; inactive = no such curve, though single readings can be large; an effect the other way counts as inactive or inconclusive.

Columns and labels:
[1] = NFAT Signaling Pathway (AID 444; active = well fitted curve in either direction with a large enough effect, not every such curve was filed as active;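 note: carbachol stimulus at about its EC50 of 1 µM final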); conditions: Jurkat NFAT-bla M1, carbachol, beta-lactamase ratio, 5 h; at 17.2 µM (top of the series)
Method in brief: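 Read-out: CCF4 FRET ratio (460 nm/530 nm) after 1 h RT dye loading, used for %activity and AC50 from titration series. Cells: Jurkat NFAT-β-lactamase/M1 line, treated with compound plus 1 uM carbachol for 5 h, 37 °C.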

[2] = S16 Schwann cell viability assay (CellTiter-Glo assay) (AID 624031); conditions: S16 rat Schwann cells viability, 24 h; series mostly up to 57.5 µM;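 note: cellular ATP luminescence as a viability measure; nearly all actives have a fitted effect of over 70% in size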
Method in brief: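 CellTiter-Glo ATP luminescence counter-screen in untransfected S16 rat Schwann cells, 24h compound exposure at 37 degree Celsius after overnight seeding (500-750 cells/well); response scaled between cell-free wells and DMSO (0% activity), curves classed by r2 and magnitude.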

[3] = S16 Schwann cell PMP22 intronic element beta-lactamase assay (AID 624044; calls by dose curve; note: nearly all actives have a fitted effect of over 15% in size); conditions: S16 rat Schwann cells, PMP22 element beta-lactamase FRET, 24 h; ratio activity, negative = inhibition: at 38.3 µM (top of the series) unless noted
Method in brief: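 Beta-lactamase reporter under a PMP22 intronic regulatory element in stable S16 rat Schwann cells; 24 h compound exposure. 460 nm blue signal normalized between DMSO (0%) and potassium clavulanate, with 535 nm FRET tracking viability; curves classed by r2 and response.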

[4] = system: CP260; assay: qHTS profiling for inhibitors of Plasmodium falciparum proliferation (AID 504749); note: nearly all actives have a fitted effect of over 60% in size; conditions: P. falciparum in erythrocytes, SYBR Green DNA, 72 h; series mostly up to 28.7 µM
Method in brief: (§1)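 SYBR Green fluorescence of parasite DNA, read after lysis and overnight dark incubation, measured growth over 72 h in erythrocyte culture at 0.3% parasitemia and 2.5% hematocrit. Data normalised to DMSO and 0.29 uM artemisinin, with plate-drift correction.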

[5] = system: DIV14; assay: as above; conditions: P. falciparum in erythrocytes, SYBR Green DNA, 72 h; series mostly up to 28.7 µM
Method in brief: as §1

[6] = system: Dd2; assay: as above; conditions: P. falciparum in erythrocytes, SYBR Green DNA, 72 h; series mostly up to 28.7 µM
Method in brief: as §1

[7] = system: ICS; assay: as above; conditions: P. falciparum in erythrocytes, SYBR Green DNA, 72 h; series mostly up to 28.7 µM
Method in brief: as §1

[8] = system: CP262; assay: as above; conditions: P. falciparum in erythrocytes, SYBR Green DNA, 72 h; series mostly up to 28.7 µM
Method in brief: as §1

[9] = system: PC15; assay: as above; conditions: P. falciparum in erythrocytes, SYBR Green DNA, 72 h; series mostly up to 28.7 µM
Method in brief: as §1

[10] = system: PC26; assay: as above; conditions: P. falciparum in erythrocytes, SYBR Green DNA, 72 h; series mostly up to 28.7 µM
Method in brief: as §1

[11] = Cell Viability - BJ (AID 421; calls by dose curve;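 note: potency is the fitted concentration of half-maximal effect; cells exposed to compound for 40 hours at 37 °C before readout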); conditions: BJ fibroblast viability, qHTS
Method in brief: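 Cytotoxicity in human BJ foreskin fibroblasts is scored as loss of cellular ATP after a 40-hour exposure, measured by luciferase luminescence. Controls are DMSO and 100 uM tamoxifen.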

[12] = Cell Viability - Jurkat (AID 426;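 active = dose-dependent loss of cell ATP signal giving a full or clear fitted curve, ranked by lower potency value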;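 note: potency is the fitted concentration of half-maximal effect; cells exposed to compound for 40 hours at 37 °C before ATP read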); conditions: qHTS
Method in brief: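 Cells of the human T-cell leukemia line Jurkat (E6-1) are seeded at 5000 per well, treated with compound across a concentration range for 40 hours at 37 °C, then lysed with CellTiter-Glo; luminescence reports ATP.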

[13] = Cell Viability - SK-N-SH (AID 435; calls by dose curve;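 note: potency is the fitted concentration of half-maximal effect; compound exposure lasted 40 h at 37 °C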); conditions: SK-N-SH neuroblastoma cell viability qHTS
Method in brief: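 Luminescent ATP signal served as the viability read-out after 40 hours of compound treatment of human neuroblastoma SK-N-SH cells. Concentration-response data, scaled between DMSO and 100 uM tamoxifen, gave AC50 values by standard Hill modeling.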

[14] = Cell Viability - N2a (AID 540); conditions: N2a mouse neuroblastoma cell viability; at 92.2 µM (top of the series);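 note: cells exposed to compound for 40 h at 37 °C; nearly all actives have a fitted effect of over 45% in size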
Method in brief: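 Cytotoxicity was scored as loss of cellular ATP in N2a cells, a mouse neuroblastoma line. Compounds are applied in a qHTS concentration series for 40 hr at 37 °C.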

[15] = Cell Viability - NIH 3T3 (AID 541); conditions: NIH 3T3 cell viability, qHTS; activity change, negative = cytotoxicity: at 92.2 µM (top of the series); note: potency is the fitted concentration of half-maximal effect; nearly all actives have a fitted effect of over 25% in size
Method in brief: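 Cells seeded at 1000/well, rested 5 hr at 37 °C, then dosed and incubated 40 hr at 37 °C. CellTiter-Glo added, 20 min room temperature, luminescence read. AC50 by Hill fit.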

[16] = Cell Viability - SH-SY5Y (AID 544); conditions: SH-SY5Y neuroblastoma cell viability; viability change, negative = cytotoxic: at 92.2 µM (top of the series); note: potency is the fitted concentration of half-maximal effect; nearly all actives have a fitted effect of over 55% in size
Method in brief: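 Cells were plated at 1500 per well and allowed 5 hr at 37 °C. Compounds were added across a concentration range and incubated 40 hr at 37 °C. CellTiter-Glo was added for 20 min at room temperature before luminescence reading.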

[17] = Cell Viability - Renal Proximal Tubule (AID 545); conditions: renal proximal tubule cells viability; at 91.7 µM (top of the series), primary cells of rat origin unless noted; note: nearly all actives have a fitted effect of over 40% in size
Method in brief: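 Luminescent ATP signal (CellTiter-Glo) served as the viability read-out after 40 hr compound exposure of freshly isolated rat proximal tubule cells at 37 °C. Concentration-dependent ATP loss was fitted with the Hill equation to give AC50.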

[18] = molecular target: Voltage-gated inwardly rectifying potassium channel KCNH2 (Homo sapiens) (UniProt Q12809); assay: qHTS Assay for Small Molecule Inhibitors of the Human hERG Channel Activity (AID 588834); conditions: U2OS BacMam hERG, FluxOR thallium flux fluorescence; series mostly up to 92.2 µM;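 note: potency is the fitted concentration of half-maximal effect; lower thallium flux fluorescence means stronger hERG block; nearly all actives have a fitted effect of over 50% in size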
Chain of Voltage-gated inwardly rectifying potassium channel KCNH2 (Homo sapiens) (Q12809 whole entry, looked up): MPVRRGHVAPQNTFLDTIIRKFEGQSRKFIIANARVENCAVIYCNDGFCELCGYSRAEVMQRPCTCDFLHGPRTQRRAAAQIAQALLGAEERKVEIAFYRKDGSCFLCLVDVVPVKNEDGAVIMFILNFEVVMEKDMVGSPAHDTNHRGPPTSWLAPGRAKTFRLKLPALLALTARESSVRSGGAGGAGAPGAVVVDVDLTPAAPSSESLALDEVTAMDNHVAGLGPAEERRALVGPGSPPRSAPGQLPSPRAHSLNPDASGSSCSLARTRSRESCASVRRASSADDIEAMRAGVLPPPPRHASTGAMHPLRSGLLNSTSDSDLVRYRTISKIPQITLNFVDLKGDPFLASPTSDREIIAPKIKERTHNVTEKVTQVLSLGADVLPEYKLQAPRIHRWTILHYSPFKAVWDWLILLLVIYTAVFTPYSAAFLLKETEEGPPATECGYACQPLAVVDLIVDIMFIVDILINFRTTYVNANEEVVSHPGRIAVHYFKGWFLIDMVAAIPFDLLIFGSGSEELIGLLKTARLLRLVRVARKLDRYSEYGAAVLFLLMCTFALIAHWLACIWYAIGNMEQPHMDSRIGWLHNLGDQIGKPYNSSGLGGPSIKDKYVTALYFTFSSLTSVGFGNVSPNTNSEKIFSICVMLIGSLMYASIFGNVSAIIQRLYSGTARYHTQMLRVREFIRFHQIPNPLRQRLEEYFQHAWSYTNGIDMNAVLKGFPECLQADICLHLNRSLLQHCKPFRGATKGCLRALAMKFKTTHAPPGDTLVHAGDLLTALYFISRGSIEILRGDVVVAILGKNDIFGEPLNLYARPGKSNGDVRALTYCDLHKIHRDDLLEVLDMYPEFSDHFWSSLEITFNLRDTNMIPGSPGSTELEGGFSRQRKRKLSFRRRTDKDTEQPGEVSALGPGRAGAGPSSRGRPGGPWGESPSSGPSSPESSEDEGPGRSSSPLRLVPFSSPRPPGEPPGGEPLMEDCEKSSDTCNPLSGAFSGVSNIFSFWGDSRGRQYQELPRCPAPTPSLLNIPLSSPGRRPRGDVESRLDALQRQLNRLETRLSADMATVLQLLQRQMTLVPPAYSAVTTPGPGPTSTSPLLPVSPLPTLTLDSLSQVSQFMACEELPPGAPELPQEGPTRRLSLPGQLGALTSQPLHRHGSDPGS
Method in brief: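 Step 1: BacMam hERG transduction of U2OS, 4 hrs RT. Step 2: overnight 37 °C, plate 2000 cells/well, 4 hr. Step 3: FluxOR load, compound 10 min, stimulate, read fluorescence.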

[19] = Stat Signaling Pathway (AID 446; active = well fitted curve in either direction with a large enough effect, not every such curve was filed as active;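 note: ME-180 cervical cancer cells given 40 pM IL-6 alongside compound; SIE-controlled beta-lactamase reporter measured as 460/530 nm FRET emission ratio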); conditions: ME-180 (cervical carcinoma) SIE beta-lactamase reporter, IL-6 stimulated, 5 h; series mostly up to 17.2 µM
Method in brief: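 Emission at 460 and 530 nm (excitation 405 nm) reports SIE-controlled beta-lactamase in ME-180 cells. Cells received compound with 40 pM IL-6 for 5 hrs at 37 C; data scaled between 300 pM IL-6 and 125 nM JAK-inhibitor controls.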

[20] = molecular target: Androgen receptor (Homo sapiens) (UniProt P10275); assay: qHTS assay for small molecule antagonists of androgen receptor signaling (AID 588516; active = well fitted curve in the direction sought with a large enough effect in the signal ratio, with a control signal flat, not every such curve was filed as active; the % refers to the signal ratio); conditions: AR-UAS-bla HEK293, beta-lactamase ratio, antagonist mode, 16 h; series mostly up to 76.8 µM
Chain of Androgen receptor (Homo sapiens) (P10275 whole entry, looked up): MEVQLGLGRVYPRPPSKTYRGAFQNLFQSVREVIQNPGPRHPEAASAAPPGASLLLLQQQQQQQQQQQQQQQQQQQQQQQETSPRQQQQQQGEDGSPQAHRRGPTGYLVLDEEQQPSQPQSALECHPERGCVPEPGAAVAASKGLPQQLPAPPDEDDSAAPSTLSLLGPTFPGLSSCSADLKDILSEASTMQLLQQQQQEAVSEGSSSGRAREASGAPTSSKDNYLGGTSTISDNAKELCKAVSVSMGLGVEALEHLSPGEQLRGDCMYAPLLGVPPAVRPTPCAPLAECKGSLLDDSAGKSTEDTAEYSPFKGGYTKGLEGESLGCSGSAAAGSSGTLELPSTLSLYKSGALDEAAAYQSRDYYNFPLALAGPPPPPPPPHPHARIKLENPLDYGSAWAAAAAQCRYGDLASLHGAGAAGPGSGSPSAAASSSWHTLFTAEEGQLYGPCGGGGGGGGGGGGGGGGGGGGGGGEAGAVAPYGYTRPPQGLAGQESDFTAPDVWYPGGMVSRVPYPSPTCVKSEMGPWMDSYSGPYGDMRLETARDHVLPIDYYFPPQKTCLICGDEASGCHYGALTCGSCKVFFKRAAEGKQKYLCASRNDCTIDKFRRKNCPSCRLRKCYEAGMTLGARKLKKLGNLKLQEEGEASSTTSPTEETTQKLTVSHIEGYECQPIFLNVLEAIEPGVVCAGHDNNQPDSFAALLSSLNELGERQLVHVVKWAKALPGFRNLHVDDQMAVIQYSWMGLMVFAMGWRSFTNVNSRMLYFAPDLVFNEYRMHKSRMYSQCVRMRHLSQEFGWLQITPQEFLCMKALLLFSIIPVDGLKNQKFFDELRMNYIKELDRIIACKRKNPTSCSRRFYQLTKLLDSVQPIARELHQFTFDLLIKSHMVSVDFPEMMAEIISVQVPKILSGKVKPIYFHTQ
Method in brief: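 Cells were plated and incubated 5 h, compounds added in titration, then R1881 (10 nM final) as agonist. After 16 h at 37 C, CCF4 substrate was loaded for 2 h at room temperature and fluorescence measured.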

**Q.** Which activity change, negative = inhibition [1] does the source give for `C[C@@H]1O[C@H](O[C@@H]2C=C3CC[C@H]4[C@@H](CC[C@]5(C)[C@@H](c6ccc(=O)oc6)CC[C@]45O)[C@@]3(C)CC2)[C@@H](O)[C@H](O)[C@@H]1O` here?
**A.** -39.6% (active)

**Q.** And the Potency [2]?
**A.** inactive

**Q.** What about the Potency [3] of the same compound?
**A.** inactive

**Q.** And the Potency [4]?
**A.** inactive

**Q.** What about the Potency [5] of the same compound?
**A.** inactive

**Q.** What about the Potency [6] of the same compound?
**A.** inactive

**Q.** And the Potency [7]?
**A.** inactive

**Q.** With `CNc1ccc(C(=O)CC(O)CCC(C)C2OC(=O)CC(O)CC(=O)CC(O)CC(O)CC(O)CC(O)CC3(O)CC(O)C(C(=O)OC)C(CC(O[C@@H]4OC(C)C(O)C(N)C4O)/C=C/C=C/C=C/C=C/C=C/C=C/C=C/C2C)O3)cc1` (stereo not given in full) as the compound, how does the Potency [8] read?
**A.** inactive

**Q.** What about the Potency [5] of the same compound?
**A.** inactive

**Q.** What about the Potency [6] of the same compound?
**A.** inactive

**Q.** What about the Potency [9] of the same compound?
**A.** inactive

**Q.** What about the Potency [10] of the same compound?
**A.** inactive

**Q.** With `O=C1C(Cl)=C(Cl)C(=O)C(Cl)=C1Cl` as the compound, how does the Potency [11] read?
**A.** 50.5 µM (active)

**Q.** And the Potency [12]?
**A.** 9.41 µM (active)

**Q.** What about the Potency [13] of the same compound?
**A.** 40.5 µM (active)

**Q.** And the activity change, negative = cytotoxicity [14]?
**A.** -88.2% (active)

**Q.** What about the Potency [15] of the same compound?
**A.** 31.6 µM (active)

**Q.** And the Potency [16]?
**A.** 25.1 µM (active)

**Q.** And the activity change, negative = cytotoxicity [17]?
**A.** -104% (active)

**Q.** What about the Potency [18] of the same compound?
**A.** 44.7 µM (active)

**Q.** For `O=C1C=C2C=C[C@H]3C[C@@]2(O1)[C@H]1CCCCN31`, which outcome [19] is on record?
**A.** inactive

**Q.** Which outcome [19] does the source give for `C[C@@]12CC[C@H]3[C@@H](CC[C@]4(O)C[C@H](O)CC[C@@]34C=O)[C@]1(O)CC[C@@H]2C1=CC(=O)OC1` here?
**A.** inactive

**Q.** Which Potency [2] does the source give for `CC([C@H](O)c1ccccc1)N(C)C` (stereo not given in full) here?
**A.** inactive

**Q.** What about the Potency [3] of the same compound?
**A.** inactive

**Q.** What about the Potency [4] of the same compound?
**A.** inactive

**Q.** And the Potency [8]?
**A.** inactive

**Q.** What about the Potency [9] of the same compound?
**A.** inactive

**Q.** What about the Potency [10] of the same compound?
**A.** inactive

**Q.** For `O=C(O)COc1cc(Cl)c(Cl)cc1Cl`, which Potency [20] is on record?
**A.** inactive

**Q.** With `CCS(=O)CCSP(=O)(OC)OC` (stereo not given) as the compound, how does the Potency [20] read?
**A.** inactive
